Assay [1] can be described thus: CCTE_Harrill_HTTr_CellCount_MCF7: CCTE's Cell Proliferation Assessment for the High-Throughput Transcriptomics (HTTr) Platform, Harrill Lab (AID 2284012).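 Note: cells exposed to compound for six hours; intended direction is loss of nuclei count meaning fewer cells.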 An outline of the steps: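 Cell count served as viability reporter: loss of Hoechst-stained nuclei, counted by high content imaging, marks decreased growth or survival. Exposure was 6 h in MCF-7 cells across eight concentrations, with DMSO as baseline.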

The target of assay [2] is Estrogen receptor (Homo sapiens) (UniProt P03372). Put plainly: CCTE_Deisenroth_AIME_384WELL_LUC_Active: CCTE's 384-well Estrogen Receptor Transactivation Assay with AIME metabolic competence (ERTA luciferase; metabolism positive), Deisenroth Lab (AID 2284030). The procedure, abridged:
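In this metabolism-positive format, a 2-hour exposure to alginate-immobilized rat S9 precedes a 24 hour luciferase transactivation readout in VM7Luc4E2 cells. Dosing spans 10 concentrations from 0.002 to 200 uM.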

Assay [3] can be described thus: CCTE_Shafer_MEA_acute_burst_duration_mean: CCTE's Neural Acute Assay for Mean Burst Duration, Shafer Lab (AID 2284014; active = hit-call score of the fitted dose curve at least 0.9, where 1 is the maximum; inactive = score below 0.9;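 note: hits are decreases in mean burst duration relative to DMSO controls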). The procedure, abridged:
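Mean burst duration was compared between a 40 min baseline and a 40 min recording in the presence of compound (0.03-40 uM, 37 C), giving percent change per well. Cultures were rat cortical neurons at DIV 13 or 15; wells needed ≥10 active electrodes.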

Assay [4] is described as follows: CCTE_Shafer_MEA_acute_per_burst_spike_number_mean: CCTE's Neural Acute Assay for Average Number of Spikes Per Burst, Shafer Lab (AID 2284015; active = hit-call score of the fitted dose curve at least 0.9, where 1 is the maximum; inactive = score below 0.9;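 note: hits are decreases in mean spikes per burst versus baseline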). An outline of the steps:
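Read-out: percent change in mean spikes per burst, each well's post-exposure 40-min recording versus its own 40-min baseline. Rat cortical cultures, DIV 13 or 15, compounds 0.03-40 uM; DMSO is negative control, loss-of-signal fitting.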

Assay [5] is described as follows: CCTE_Shafer_MEA_acute_interburst_interval_mean: CCTE's Neural Acute Assay for Mean Interburst Interval, Shafer Lab (AID 2284016; active = hit-call score of the fitted dose curve at least 0.9, where 1 is the maximum; inactive = score below 0.9;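 note: percent change of mean interburst interval versus each well's own pre-dose baseline; curves fitted for decrease in interburst interval relative to DMSO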). An outline of the steps:
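Rat cortical cultures, DIV 13/15; 20 min equilibration, 40 min baseline, compound 0.03-40 uM, 40 min re-recording, 37 C. Spikes detected at 8x rms noise (300-5000 Hz band-pass). Endpoint: % change in interburst interval, fitted in loss direction vs DMSO.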

The nature of assay [6]: CCTE_Shafer_MEA_acute_burst_percentage_mean: CCTE's Neural Acute Assay for Percentage of Spikes in a Burst, Shafer Lab (AID 2284017; active = hit-call score of the fitted dose curve at least 0.9, where 1 is the maximum; inactive = score below 0.9). The procedure, abridged: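 Rat cortical cultures, DIV 13/15, 37 C. Spikes detected at 8x rms noise (300-5000 Hz band-pass). Burst spikes/total spikes averaged across electrodes per well; % change post- vs pre-treatment (40 min each), loss-of-signal fit vs DMSO.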

Assay [7] can be described thus: CCTE_Shafer_MEA_acute_burst_percentage_std: CCTE's Neural Acute Assay for Standard Deviation of Burst Percentage, Shafer Lab (AID 2284018; active = hit-call score of the fitted dose curve at least 0.9, where 1 is the maximum; inactive = score below 0.9;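 note: fitted in the negative direction so actives lower burst percentage SD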). The procedure, abridged: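 Value is percent change from baseline in the across-electrode SD of spikes-in-bursts percentage, wells with >/= 10 active electrodes. Acute 40-min exposure to 0.03-40 uM on DIV 13 or 15 rat cortical cultures, recorded at 37 C after 40-min baseline.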

Assay [8] in a line: CCTE_Shafer_MEA_acute_per_network_burst_spike_number_mean: CCTE's Neural Acute Assay for Average Number of Spikes in a Network Burst, Shafer Lab (AID 2284019; active = hit-call score of the fitted dose curve at least 0.9, where 1 is the maximum; inactive = score below 0.9). The procedure, abridged:
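Percent change from baseline in mean spikes per network burst, spikes detected at 8x rms noise. Each compound at 0.03-40 uM in at least three wells of rat cortical cultures, recorded 40 min before and 40 min during exposure.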

Assay [9] is described as follows: CCTE_Shafer_MEA_acute_per_network_burst_spike_number_std: CCTE's Neural Acute Assay for Standard Deviation of Number of Spikes in a Network Burst, Shafer Lab (AID 2284020; active = hit-call score of the fitted dose curve at least 0.9, where 1 is the maximum; inactive = score below 0.9;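 note: fitted for decrease in spike-number SD versus DMSO so actives lower it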). An outline of the steps:
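Endpoint: percent change from 40 min baseline in standard deviation of spikes per network burst, after 40 min compound exposure (0.03-40 uM, 37 C). Cortical rat neurons on MEA at DIV 13 or 15; spikes detected at 8x rms noise, 300-5000 Hz band-pass.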

The nature of assay [10]: CCTE_Shafer_MEA_acute_per_network_burst_electrodes_number_mean: CCTE's Neural Acute Assay for Mean Number of Electrodes in a Network Burst, Shafer Lab (AID 2284021; active = hit-call score of the fitted dose curve at least 0.9, where 1 is the maximum; inactive = score below 0.9;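 note: curves fitted for decreases only so hits reduce electrodes per burst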). The procedure, abridged:
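Cultures of rat cortex neurons were exposed on DIV 13 or 15 to compounds at 0.03-40 uM in at least three wells each. Activity over 40 min before and 40 min after exposure at 37 C gave the percent change in electrodes per network burst.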

The nature of assay [11]: CCTE_Shafer_MEA_acute_network_burst_percentage: CCTE's Neural Acute Assay for Percentage of Network Bursts, Shafer Lab (AID 2284022; active = hit-call score of the fitted dose curve at least 0.9, where 1 is the maximum; inactive = score below 0.9;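 note: rat primary cortical neuron networks on multiwell MEA recorded 40 min; curves fitted for loss so actives lower network burst percentage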). The procedure, abridged:
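Cortical neurons from rat were grown over microelectrode arrays and used on day 13 or 15 in vitro. Wells with at least 10 active electrodes received test chemical at 0.03-40 uM. Activity during 40 min of exposure was compared with the preceding 40-min baseline.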

Assay [12] can be described thus: CCTE_Shafer_MEA_acute_cross_correlation_area: CCTE's Neural Acute Assay for Area of Cross Correlation, Shafer Lab (AID 2284024; active = hit-call score of the fitted dose curve at least 0.9, where 1 is the maximum; inactive = score below 0.9;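 note: rat primary cortical neuron networks on 48-well MEA at DIV 13 or 15 with 40 min exposure; area under pooled inter-electrode spike cross-correlation near zero lag as percent change from own baseline; curves fitted for loss of cross-correlation area so actives lower synchrony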). The procedure, abridged:
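Acute exposure of mature rat cortical networks (day 13 or 15 post-plating) to 0.03-40 uM compound. Spontaneous spiking on MEA, 40 min pre- and post-dose at 37 C.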

Assay [13] in a line: CCTE_Shafer_MEA_acute_cross_correlation_HWHM: CCTE's Neural Acute Assay for Cross Correlation at Half Width at Half Maximum, Shafer Lab (AID 2284026; active = hit-call score of the fitted dose curve at least 0.9, where 1 is the maximum; inactive = score below 0.9;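 note: spontaneous network firing of rat primary cortical neurons on multiwell microelectrode arrays; percent change per well from pre-dose baseline in spike cross-correlogram half width; hits are a decrease in cross-correlogram half width relative to DMSO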). The procedure, abridged:
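Primary cortex (rat), MEA, DIV 13/15; compound 0.03-40 uM; 40 min pre + 40 min post at 37 C; spike threshold 8x rms; wells need ≥10 active electrodes; endpoint = % change in cross-correlogram HWHM vs baseline, DMSO negative control.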

Assay [14] is described as follows: CCTE_Shafer_MEA_acute_synchrony_index: CCTE's Neural Acute Assay for Synchrony, Shafer Lab (AID 2284027; active = hit-call score of the fitted dose curve at least 0.9, where 1 is the maximum; inactive = score below 0.9;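 note: network synchrony index of spontaneous spiking in primary rat cortical neurons on MEAs; fitted for loss of signal so actives lower synchrony relative to DMSO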). The procedure, abridged:
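Plates equilibrated 20 min at 37 C, baseline recorded 40 min, compound (0.03-40 uM) added, then 40 min more recorded. Cells: primary rat cortical neurons, DIV 13 or 15. Per-well synchrony index change analysed in negative direction against DMSO.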

The nature of assay [15]: CCTE_Shafer_MEA_dev_firing_rate_mean: CCTE's Neural Network Formation Assay for Mean Firing Rate, Shafer Lab (AID 2284031; active = hit-call score of the fitted dose curve at least 0.9, where 1 is the maximum; inactive = score below 0.9;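 for AC50: curve fitted for loss of firing so AC50 reflects decreased mean firing rate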). The procedure, abridged:
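Steps: seed rat cortical cells (1.5 x 10^5/well) with laminin on PEI-coated MEA; dose day 0; record DIV 5/7/9/12, full media and compound exchange after DIV 5 and 9 recordings; compute well-mean firing rate AUC.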

Assay [16] can be described thus: CCTE_Shafer_MEA_dev_per_burst_spike_percent: CCTE's Neural Network Formation Assay for Percent of Spikes in a Burst, Shafer Lab (AID 2284032; active = hit-call score of the fitted dose curve at least 0.9, where 1 is the maximum; inactive = score below 0.9;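 for AC50: fitted as a decrease in burst spike percentage below DMSO baseline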). The procedure, abridged:
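Value is trapezoidal AUC over recordings on days 5, 7, 9 and 12 of the well-mean fraction of spikes falling in single-electrode bursts; rat cortical cultures exposed continuously from plating, treatment renewed DIV 5 and 9, fitted downward against DMSO.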

The source of these data is PubChem BioAssay (EPA / NIEHS).

What is called AC50 is the concentration giving half of the maximal activity seen.

Structures are written as SMILES. “And” between values parts separate entries of the source, which are not always exact repeats. Equal entries are not always repeated. Inconclusive results are not listed. The source made the active and inactive calls. Rule for the calls, unless noted: active = hit-call score of the fitted dose curve at least 0.9, where 1 is the maximum; inconclusive = response in the unintended direction; inactive = score below 0.9.

Sequence of Estrogen receptor (Homo sapiens) (P03372 whole entry, looked up): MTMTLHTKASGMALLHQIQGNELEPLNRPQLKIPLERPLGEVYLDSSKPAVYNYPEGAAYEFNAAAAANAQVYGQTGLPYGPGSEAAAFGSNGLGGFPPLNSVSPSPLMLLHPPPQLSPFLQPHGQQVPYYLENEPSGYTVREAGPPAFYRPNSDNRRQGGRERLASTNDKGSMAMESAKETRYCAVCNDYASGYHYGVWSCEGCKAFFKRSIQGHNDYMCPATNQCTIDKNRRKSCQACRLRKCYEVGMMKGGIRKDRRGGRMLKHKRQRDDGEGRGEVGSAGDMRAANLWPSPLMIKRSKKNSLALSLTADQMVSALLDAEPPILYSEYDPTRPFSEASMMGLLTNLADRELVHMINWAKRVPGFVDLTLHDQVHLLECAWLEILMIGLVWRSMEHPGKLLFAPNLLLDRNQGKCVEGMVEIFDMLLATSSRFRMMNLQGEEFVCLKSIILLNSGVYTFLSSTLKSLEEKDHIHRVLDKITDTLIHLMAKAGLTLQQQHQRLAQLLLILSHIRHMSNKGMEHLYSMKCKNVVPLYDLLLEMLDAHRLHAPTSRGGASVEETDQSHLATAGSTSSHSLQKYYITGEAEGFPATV

For the molecule `O=C(O)/C=C/c1ccccc1`, the outcome in assay [1] and in [2] was inactive.
Turning to `C1CNCCN1`, the molecule was called inactive in [1], in assay [3], in assay [4], in assay [5], in assay [6] and in [7]. Besides, the call in assay [8], in assay [9], in assay [10], in [11], in [12] and in [13] was inactive. For the same molecule, the molecule was classed as inactive in assay [14].
On to `CCCCC/C=C\C/C=C\CCCCCCCC(=O)O`, for which the call in [1] and in [2] was inactive.
Take `CC(CCC(=O)O)(c1ccc(O)cc1)c1ccc(O)cc1`: the outcome in [3], in assay [4], in assay [5], in assay [6], in assay [7] and in assay [8] was inactive. Also, the molecule was classed as inactive in assay [9], in assay [10], in assay [11], in [12], in [13] and in assay [14]. In addition, in assay [2], the concentration at half-maximal activity (AC50) was 100 µM (active).
As to `CCCCC1C(=O)N(c2ccccc2)N(c2ccccc2)C1=O`, the call in [1] was inactive.
In the case of `C=C1C[C@H]2[C@@H]3C=C(C)C4=CC(=O)CC[C@]4(C)[C@H]3CC[C@]2(C)[C@@]1(OC(C)=O)C(C)=O`, the molecule was classed as inactive in assay [1] and in assay [2].
As for `CC=CC(=O)OCC(C)C`, the result in [1] was inactive.
Take `CC(C)c1cc(C(C)C)cc(C(C)C)c1`: in [2], the molecule was classed as inactive.
Regarding `CCCCCCCCC(CO)CCCCCC` (stereo not given), in [2], the call was inactive.
Consider `N#Cc1ccc(C(c2ccc(C#N)cc2)n2cncn2)cc1`, for which, in [2], the call was inactive.
Turning to `CCCCNS(=O)(=O)c1ccccc1`, the result in assay [2], in assay [15] and in assay [16] was inactive.
Regarding `CCCCNC(=S)NCCCC`, in assay [2], the call was inactive.
Take `CCCCCCCCCCCCCC(=O)OC(C)C`: the call in assay [2] was inactive.
Take `CCCCCC[C@@H](O)C/C=C\CCCCCCCC(=O)OCC(O)CO` (stereo not given in full): the result in [2] was inactive.
Take `COC(=O)c1ccccc1C`: the result in [2] was inactive.
For `CCCCCCCCCCCCc1ccc(O)cc1`, the AC50 in assay [2] is 0.804 µM (active).
As to `CC1(C)[C@@H]2CC[C@@]1(C)C(=O)C2`, the result in assay [2] was inactive.
Turning to `CCCCCCCCCC[N+](C)(CCCCCCCCCC)CCC[Si](OC)(OC)OC`, the call in assay [2] was inactive.
Regarding `C[N+](C)(C)CCCNS(=O)(=O)C(F)(F)C(F)(F)C(F)(F)C(F)(F)C(F)(F)C(F)(F)C(F)(F)C(F)(F)F`, the AC50 is 4.93 µM (active) and 2.98 µM (active) in [15]; 2.98 µM (active) and 4.47 µM (active) in assay [16].
`O=C(O)c1ccc2c(c1)C(=O)OC2=O`: in assay [2], the molecule was called inactive.
Turning to `CCCCNS(=O)(=O)c1ccc(C)cc1`, in assay [2], the molecule was called inactive.
For `CC1=NN(c2ccc(S(=O)(=O)O)cc2)C(=O)C1N=Nc1ccccc1` (stereo not given), the molecule was called inactive in [2].
As for `O=C(Nc1ccccc1)c1cc(Cl)ccc1O`, the outcome in assay [2] was inactive.
On to `CC(C)(C)N`, for which the call in assay [2] was inactive.
As to `CCC1COC(=O)O1` (stereo not given), the outcome in assay [2] was inactive.
Consider `CCCC(CC)c1ccccc1` (stereo not given), for which the molecule was called inactive in assay [2].
In the case of `CCCCCCOc1ccc(N)cc1`, the result in assay [2] was inactive.
For `CO[Si](C)(C)OC`, the molecule was classed as inactive in assay [2].
`CCCCCC(=O)OCC`: the molecule was called inactive in assay [2].
On the same count and under the same terms, to `CCC(C)(O)CCCC(C)C` (stereo not given) belongs “inactive”.
Consider `C/C=C/C=C/CCCCCCCO`, for which the outcome in assay [2] was inactive.
`CC(C)=CCCC(C)=CC#N`: the molecule was classed as inactive in assay [2].
As for `CCCCCCCCCCCCCCCCCCOS(=O)(=O)O`, the molecule was called inactive in assay [2].
The same measure, in the same setting: with `O=C(O)C1CCC(C(=O)O)CC1` (stereo not given) the entry was “inactive”; with `Cc1ccc([N+](=O)[O-])cc1N`, “inactive”.
For the molecule `O=c1c(O)c(-c2ccc(O)cc2O)oc2cc(O)cc(O)c12`, in assay [2], the AC50 is 133 µM (active).
On to `C=CCOC(=O)c1ccc(C(=O)OCC=C)c(C(=O)OCC=C)c1`, for which, in [2], the molecule was called inactive.
Take `Nc1ccc(C(=O)O)cc1`: the molecule was called inactive in [2].
Consider `CCCCCCCCCC(C)=O`, for which the outcome in assay [2] was inactive.
With `C[Si](C)(C)N[Si](C)(C)C`, the molecule was classed as inactive in assay [2].
